Only some compounds are listed: those with a hit (about 3.2% of all), similar ones and a draw of the others.
MEKK2mut PB1 HTS: signal of MEK5 binding to mutant human MEKK2 PB1 domain. percent response, % at 10 µM. bead flow cytometry, Alexa488-MEK5 binding to MEKK2 mutant. AID 1530. hit rate 0.35% among 290,000; in the data active = percent response above about 24%, passing the limit was not always enough
MEKK2wt PB1 HTS: raises or lowers MEK5 binding to wildtype human MEKK2 PB1 domain; bead flow cytometry, Alexa488-MEK5 binding to MEKK2 WT; actives lie on both sides; binding response (% of control), % at 10 µM; hit rate 1.1% among 290,000; AID 1531; Q9Y2U5; in the data active = binding response below about 67% or above about 130%; inconclusive = no clear call, values can overlap the other calls; inactive = in between
MEKK3 PB1 HTS: modulators (inhibitors or enhancers) of MEK5 binding to human MEKK3 PB1 domain; Q99759; bead-based flow cytometry, Alexa488-MEK5 binding to MEKK3; actives lie on both sides; 0 = blocked by unlabeled MEK5, 100 = vehicle; binding response (% of control), % at 10 µM; hit rate 1.4% among 290,000; AID 1529;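 active = binding response more than 3 SD above or below the average of its plate-row segment, actives on both sides; inconclusive = wells at one plate position flagged as instrument error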;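 note: Alexa488 bead fluorescence after subtracting the streptavidin-only scavenger bead signal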
Target sequence (Q99759 whole entry, looked up, the tested form may be a part): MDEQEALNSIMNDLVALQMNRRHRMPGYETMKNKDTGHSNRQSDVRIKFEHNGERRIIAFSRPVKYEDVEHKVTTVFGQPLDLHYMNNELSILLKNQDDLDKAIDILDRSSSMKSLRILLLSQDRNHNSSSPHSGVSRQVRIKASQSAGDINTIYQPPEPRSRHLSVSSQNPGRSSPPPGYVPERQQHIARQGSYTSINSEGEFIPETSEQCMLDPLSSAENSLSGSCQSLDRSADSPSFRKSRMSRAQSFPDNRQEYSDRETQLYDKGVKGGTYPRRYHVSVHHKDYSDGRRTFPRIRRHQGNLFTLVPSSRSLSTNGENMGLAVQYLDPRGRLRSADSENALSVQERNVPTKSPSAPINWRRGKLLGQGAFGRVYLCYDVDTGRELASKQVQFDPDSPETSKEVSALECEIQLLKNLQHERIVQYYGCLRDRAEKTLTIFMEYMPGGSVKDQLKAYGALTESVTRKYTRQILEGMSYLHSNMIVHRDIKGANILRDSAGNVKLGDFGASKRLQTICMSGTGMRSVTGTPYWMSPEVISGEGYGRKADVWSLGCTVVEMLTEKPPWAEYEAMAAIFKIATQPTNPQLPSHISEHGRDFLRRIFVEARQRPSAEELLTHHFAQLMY
NRP1-CendR mod: NRP-1/CendR interaction modulation. hit rate 0.85% among 360,000. FAM-RPARPAR peptide binding to NRP-1, fluorescence polarization. inhibition, % at 25 µM. O14786. AID 602438;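 active = inhibition or corrected inhibition above about 18%, plus a signal ratio from 0.5 to 1.5, limit read from the data, passing the limit was not always enough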
SKN-1 inh: blocks SKN-1 activity in C. elegans; AID 624304; C. elegans VP596 Pgst-4::GFP/RFP ratio, acrylamide-induced, 24 h; hit rate 0.49% among 360,000; inhibition, % at 21.8 µM;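 active = interference check ratio from 0.5 to 1.5 plus GFP to RFP signal ratio inhibition reaching or exceeding a fixed threshold, cut at about 30% in these data, passing the limit was not always enough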
* = called active by the depositor; ? = inconclusive; · = no result shown.

SMILES	MEKK2mut PB1 HTS	MEKK2wt PB1 HTS	MEKK3 PB1 HTS	NRP1-CendR mod	SKN-1 inh
CCCN(Cc1nc2cc(Cl)ccc2c(=O)[nH]1)C(=O)c1ccc(S(=O)(=O)N2CCCC2)cc1	·	·	·	-7.5	-1.9
C/C(=N\Nc1ccc(Cl)c(C(=O)O)c1)c1ccc(Br)s1	4.0	106.0	102.0	-8.6	43.6*
O=C(CNC(=O)c1ccccc1)NCC(=O)OCC(=O)c1ccc(F)cc1	0.0	100.0	100.0	-4.0	14.7
CCN(C(=O)CO/N=C/c1ccc(OC)cc1OC)c1c(N)n(Cc2ccccc2)c(=O)[nH]c1=O	·	·	·	10.9	1.7
O=C(O)C1C(C(=O)Nc2ccc(Cl)cc2)C2C=CC1C21CC1 (stereo not drawn)	1.0	105.0	100.0	28.4*	8.6
c1ccc(CCNc2ncnc3c2cnn3-c2ccccc2)cc1	7.0	96.0	84.0	6.1	35.3*
CCN1/C(=C/C=C/c2sc3ccccc3[n+]2CC)Sc2ccccc21	·	·	·	-65.0	85.7
CCOC(=O)Nc1cccc2c1-c1ccc([N+](=O)[O-])cc1C2=O	·	·	·	-13.7	40.2*
CCCCNC(=O)C1(C)CCC(=O)N1CCOC (stereo not drawn)	·	·	·	-0.5	7.5
CSc1nc(N2CCOCC2)c2c(c1C#N)CC(C)(C)OC2	4.0	101.0	102.0	-1.9	36.8*
COc1ccc(-c2nn(CCC(=O)O)cc2/C=C2\SC(N)=NC2=O)cc1OC	-1.0	99.0	111.0	-94.6	0.9
N#CC1(c2ccccc2)CCCN1C(=O)c1ccccc1Cl (stereo not drawn)	2.0	104.0	102.0	26.3*	4.2
CCOC(=O)C1CCN(Cc2ccc3ccccc3c2)CC1	3.0	105.0	103.0	30.8*	15.9
O=[N+]([O-])c1cc2c(cc1Br)-c1ccccc1C2	·	·	·	1.9	52.5*
COc1ccc(N2C(=O)CCC(C(=O)NCc3ccccn3)C2c2ccc(OC)c(OC)c2)cc1 (stereo not drawn)	4.0	112.0	110.0	21.5*	4.5
CC1(C)C2([N+](=O)[O-])CN3CC1([N+](=O)[O-])CN(C2)C3c1ccccc1 (stereo not drawn)	-4.0	102.0	101.0	-9.5	7.0
COc1ccc(/C=C/C(=O)OCC(=O)Nc2cc(C(N)=O)cc(C(N)=O)c2)cc1	3.0	108.0	106.0	8.8	0.3
Clc1nc(-c2ccccn2)nc2scc(-c3ccccc3)c12	-2.0	96.0	100.0	29.5*	8.8
COc1cccc(CN2CCC2(C)C(=O)Nc2ccc(C)c(O)c2)c1F (stereo not drawn)	·	·	·	-13.9	-12.2
O=C(CNc1cc(S(=O)(=O)N2CCOCC2)ccc1N1CCCC1)Nc1ccc(Cl)cc1	·	·	·	-10.2	4.6
COCCNC(=O)C1(C)C=CC2(CCCCC2)N1C(=O)c1ccccc1 (stereo not drawn)	1.0	108.0	107.0	4.3	15.1
NC1=NC[C@@H](Cc2ccc(O)cc2)N1CCc1cccc2ccccc12	6.0	111.0	99.0	-3.7	0.0
O=C1NC[C@H](Cc2ccccc2)N(C[C@@H]2CCCN2C[C@H](Cc2ccc(O)cc2)N2C[C@H](Cc3ccccc3)N(CC3CCCCCC3)C(=O)C2=O)C1=O	·	·	·	-30.0	37.1*
CN(C)CCCN(C(=O)c1ccc(S(=O)(=O)N2CCCC2)cc1)c1nc2c(F)cc(F)cc2s1	·	·	·	7.0	0.4
O=[N+]([O-])c1ccc(Cl)c2c1C1C=CCC1C(c1ccccn1)N2 (stereo not drawn)	-8.0	98.0	100.0	28.5*	25.9
SMILES	MEKK2mut PB1 HTS	MEKK2wt PB1 HTS	MEKK3 PB1 HTS	NRP1-CendR mod	SKN-1 inh
O=C(Nc1ccc(Br)cn1)c1ccc(COc2c(F)c(F)cc(F)c2F)o1	·	·	·	-2.1	-2.1
CCCN(CC(=O)Nc1ccccc1C)C(=O)C1CCCN(C(=O)c2ccc(Cl)cc2)C1 (stereo not drawn)	·	·	·	18.9*	-11.3
c1ccc(CNn2nnc3ccccc32)cc1	·	·	·	23.1*	11.0
O=C1CCCC2=C1C1(CCCC1)N=C(Nc1nc3cc(-c4ccccc4)ccc3o1)N2	·	·	·	-18.6	8.8
CCC(C)NC(=O)CCC(=O)Nc1ccc2nc(N3CCOCC3)cc(C)c2c1 (stereo not drawn)	5.0	111.0	107.0	-13.5	-20.1
O=C(CCNC(=O)c1ccc([N+](=O)[O-])cc1)NC1CCCCCC1	·	·	·	-9.5	4.7
CC(=O)C[C@H]1c2cc(C(F)(F)F)ccc2S(=O)(=O)N1c1ccc(N(C)C)cc1	4.0	106.0	106.0	13.7	14.9
CC(=O)N1CC(C)Sc2ccc(S(=O)(=O)NC3CCCCC3C)cc21 (stereo not drawn)	2.0	99.0	101.0	20.7*	10.7
Cc1ccc(-c2cc(C(=O)N/N=C/c3cccnc3)c3ccccc3n2)cc1C	·	·	·	26.4*	8.3
OCCC1CCCCN1CC(O)COCc1ccc(Cl)cc1 (stereo not drawn)	-13.0	96.0	100.0	21.2*	0.7
S=P(c1ccc(N2CCOCC2)cc1N1CCOCC1)(N1CCOCC1)N1CCOCC1	·	·	·	11.0	44.0*
CCc1cccc(CC)c1NC(=S)Nc1ccccc1	-12.0	91.0	95.0	20.2*	7.9
O=C(NCc1ccc(Cl)cc1)c1ccc(-c2ccc(F)c(F)c2)c2ccoc12	·	·	·	5.3	36.2*
CC(=O)NC(c1cccc(F)c1)c1nc(-c2cc(F)cc(Cl)c2)cs1 (stereo not drawn)	·	·	·	-11.6	32.5
CC(=O)Nc1ccc(NC(=O)C2Cc3c(-c4cccc(F)c4)ccnc3O2)cc1 (stereo not drawn)	·	·	·	-5.1	36.6*
CC(C)[C@H]1COCCS(=O)(=O)N1Cc1cccc(Cl)c1	0.0	105.0	101.0	26.6*	-0.4
Nc1ncnc2c1ncn2[C@@H]1O[C@H](CNS(=O)(=O)c2ccc3c(c2)CCN(C(=O)C(F)(F)F)C3)[C@@H](O)[C@H]1O	·	·	·	6.2	11.3
Cc1nn(CC(=O)NCCCN2CCC(Cc3ccccc3)CC2)c(=O)c2cc(-c3ccccc3)nn12	48.0*	161.0*	108.0	15.2	7.1
CC[C@@H](C)CN1C(=O)N[C@@H](CCc2ccccc2)C(C(C)=O)=C1C	-7.0	93.0	96.0	28.5*	10.3
CC(C)Oc1cc(NC(=O)CS(=O)CC(=O)N(C)C)c(Cl)cc1Cl (stereo not drawn)	-29.0	72.0	64.0	25.2*	3.6
CN1CCN(c2ccc(NC(=S)NC(=O)c3cccc4c(Cl)cccc34)cc2)CC1	28.0*	170.0*	101.0	5.0	12.5
CCC1(CC)C(=O)NN(c2ccccc2)C1=O	8.0	107.0	107.0	26.8*	-2.6
COC(=O)CCCC1=CC2=C(c3ccccc3)C(=O)C(C)(OC(=O)C3CCCC3)C(=O)C2=CN1C(CO)CO (stereo not drawn)	5.0	93.0	95.0	-4.1	8.6
O=C(C[n+]1ccc(C(=O)c2ccccc2)cc1)Nc1cccc([N+](=O)[O-])c1	·	·	·	-4.9	-9.4
CC(C)(CNC(=O)c1ccc(NS(=O)(=O)c2ccc(F)cc2)cc1)N1CCOCC1	-5.0	96.0	100.0	-6.5	-22.3
CC1OC2CC(=O)OC2C2=C1C(=O)c1c(O)cccc1C2=O (stereo not drawn)	·	·	·	38.0*	-2.6

High-throughput results deposited in PubChem by several laboratories.
